Among the data in article PMC7819943, “Rice protein-binding microarrays: a tool to detect cis-acting elements near promoter regions in rice” are binding signal values, retold here.

Over roughly 68,000 sequences, “fluorescence intensity (a.u.)” has its median near 9,100; the highest 2% begin near 16,000. Only a selection was taken, and the highest values are over-represented in it overall.

Chain of OsWRKY34 (Q0JBA9 entry or part of it): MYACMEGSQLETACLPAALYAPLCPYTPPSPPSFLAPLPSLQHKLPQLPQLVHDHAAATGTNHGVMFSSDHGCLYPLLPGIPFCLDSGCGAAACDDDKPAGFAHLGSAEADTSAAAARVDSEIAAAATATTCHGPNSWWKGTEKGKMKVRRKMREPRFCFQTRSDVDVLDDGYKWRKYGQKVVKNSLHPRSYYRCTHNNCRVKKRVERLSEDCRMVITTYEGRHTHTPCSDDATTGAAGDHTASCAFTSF

The test addresses OsWRKY34 (Oryza sativa, UniProt Q0JBA9 1-250). Description: protein-binding microarray (RPBM); PBS, 2% BSA, 51.3 ng/ul salmon testes DNA, 50 uM zinc acetate, 200 nM TF, 25 C, 1 h; high values mean tight binding. The settings on record: protein: recombinant; tags: N-terminal polyhistidine and DsRed monomer fusion (pET32a); label: CyDye5-dUTP incorporated in the synthesized complementary strand; 3' TTTTT single-stranded linker to array surface; dsDNA, one strand shown. Put shortly:
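The binding signal for each feature is its fluorescence intensity in arbitrary units. An Axon 4000B scanner was used to read a custom Agilent array that had been made double-stranded with Cy5-dUTP primer extension, blocked with 2% BSA, incubated at 25 °C for 1 h with 200 nM protein in PBS, 2% BSA, salmon testes DNA and 50 µM zinc acetate, and washed. The protein was an N-terminal polyhistidine–DsRed transcription factor fusion from E. coli BL21-CodonPlus, purified on Ni–NTA.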
In the case of “CGTTTGACCGTTCGTCTTATTTGAAAATTTTTTATGCTTACGGAGTCACCTAGTGCAG”, the binding signal was 10100 fluorescence intensity (a.u.).

With “ATTTGACACCGTTAACCTTTTAGCACATGTTTGACCGTTCCGGAGTCACCTAGTGCAG”, the binding signal was 11900 fluorescence intensity (a.u.).

With “TACTAATTTCCTTCGCACATCCAGCAATCAGATATCCTGACGGAGTCACCTAGTGCAG”, the binding signal was 9760 fluorescence intensity (a.u.).

Turning to “TTTTTTCTGTAAGGTGTCATATTTCTTCAATTGATGGATACGGAGTCACCTAGTGCAG”, the binding signal is 8340 fluorescence intensity (a.u.).

Take “TTTCCTCATTTATTCACCTGTCACACCATCTTTCATCATACGGAGTCACCTAGTGCAG”: the binding signal is 9590 fluorescence intensity (a.u.).

Turning to “AAAATTCTTGGTCTTCTTGGTCTCGGTTAGTTCGGTTCGACGGAGTCACCTAGTGCAG”, the binding signal was 8110 fluorescence intensity (a.u.).

Regarding “GTCATTGGTGGTTTATATTGTTTGGCTTTTTTCCGGATTACGGAGTCACCTAGTGCAG”, the binding signal was 18500 fluorescence intensity (a.u.).

On to “GGCTTTAATTGATCACTATGAATACTTGGCTTGTTGTCATCGGAGTCACCTAGTGCAG”, for which the binding signal is 9040 fluorescence intensity (a.u.).

“AGTTTTTTCCTTTTAATCTCCGACTTCACCGGGTTTTTTCCGGAGTCACCTAGTGCAG”: the binding signal was 8260 fluorescence intensity (a.u.).

For “ATCTCCGGCGTTTTTCAACCGTATGGCAATGATCATCCTTCGGAGTCACCTAGTGCAG”, the binding signal is 11100 fluorescence intensity (a.u.).

For “GGTTGGTTTCTTTGTTTTTCTCTTATATTTACACTATATTCGGAGTCACCTAGTGCAG”, the binding signal is 23800 fluorescence intensity (a.u.).

In the case of “ATCTCTGATCCGTCCAGTTGACCCAAAGCTAGAGTCTTTCCGGAGTCACCTAGTGCAG”, the binding signal is 10700 fluorescence intensity (a.u.).

For “CTTTTGCACTCGAGATATTTCATCAGTTCTTGCCATTTCACGGAGTCACCTAGTGCAG”, the binding signal was 16500 fluorescence intensity (a.u.).

In the case of “TTCTCTCTCTATCTCTCATTTATATATTTAATATATTTGTCGGAGTCACCTAGTGCAG”, the binding signal is 9250 fluorescence intensity (a.u.).

As to “GTTGGGGTGGAGGGCTGCTCCAGGTGAGAGGGCTGGGCATCGGAGTCACCTAGTGCAG”, the binding signal was 9900 fluorescence intensity (a.u.).

Turning to “ATTCTCTCTTCTGTGTTTCCTTTTTGAGATACTTCATTTTCGGAGTCACCTAGTGCAG”, the binding signal was 9340 fluorescence intensity (a.u.).

Regarding “CGTTTGTTGGGTGCGGCGGGCGGGGAGGAGCTCGTGAATGCGGAGTCACCTAGTGCAG”, the binding signal is 19600 fluorescence intensity (a.u.).

For the sequence “TTTAGTATATAAAAGATTATAGGGGAGGTTCATTACTTTCCGGAGTCACCTAGTGCAG”, the binding signal was 8410 fluorescence intensity (a.u.).

For the sequence “GACCATTATGTTAACTTGGATTAGGGGTAGGCTAGAGATTCGGAGTCACCTAGTGCAG”, the binding signal is 11000 fluorescence intensity (a.u.).

For “TTTCTTTCCTGTTTTAGGAGGGTTTTCCACGTTAAATCTTCGGAGTCACCTAGTGCAG”, the binding signal was 8290 fluorescence intensity (a.u.).

Consider “ATATAGGTTACGGATTTGTCATTGGTCGTTGTATTCTTTTCGGAGTCACCTAGTGCAG”, for which the binding signal was 10600 fluorescence intensity (a.u.).

With “AATGTATAGGTGGTCCCGTGCTTTTGTATTGTGTTTGCGTCGGAGTCACCTAGTGCAG”, the binding signal was 10400 fluorescence intensity (a.u.).

Turning to “CCCACCTCGCTGTCGTTTCTTCCTCTGGCTGGTCGCGTTGCGGAGTCACCTAGTGCAG”, the binding signal is 12700 fluorescence intensity (a.u.).

On to “TCCTCTTCTTCTTCTTCTTCTTCTCGTGGGTGCAAGAAGCCGGAGTCACCTAGTGCAG”, for which the binding signal was 8380 fluorescence intensity (a.u.).

As to “GCCATCTCGCCTAAATAAAACCGCGCTACCCATCGACCGACGGAGTCACCTAGTGCAG”, the binding signal is 9280 fluorescence intensity (a.u.).

In the case of “GTCTCATGTCACACTCACGTAGCTATATTTTTTATATTATCGGAGTCACCTAGTGCAG”, the binding signal is 9120 fluorescence intensity (a.u.).

With “TTGGTGGGCCGTTATTTTGTTTGGGCTGGATTTGCACGTTCGGAGTCACCTAGTGCAG”, the binding signal is 11700 fluorescence intensity (a.u.).

As to “CTCCGTTATCGTTTGACTTTCTTTTCATTAATATTTTAAACGGAGTCACCTAGTGCAG”, the binding signal is 15600 fluorescence intensity (a.u.).

“ACGGTGTATATTTGTGGTGTGGCGGGTGTGGCATTGGATTCGGAGTCACCTAGTGCAG”: the binding signal is 16700 fluorescence intensity (a.u.).

Turning to “AATCCCAAGCTAGGTGTTGACCATGGGTCAACAATCTCCCCGGAGTCACCTAGTGCAG”, the binding signal is 9470 fluorescence intensity (a.u.).

For the sequence “AATCGCCGTTCTAGCTTTTTGGTCTTGGTCTTTTTTTATCCGGAGTCACCTAGTGCAG”, the binding signal is 21400 fluorescence intensity (a.u.).

Consider “TGTTTGCACTTCATTCCATTCCATTCCACCTCCACTGCTTCGGAGTCACCTAGTGCAG”, for which the binding signal is 8390 fluorescence intensity (a.u.).

As to “GGCTGTTGGGTTTGTGGGCTTGTGCTAGGCGTCCCAGCTACGGAGTCACCTAGTGCAG”, the binding signal was 17800 fluorescence intensity (a.u.).

On to “GGCCTCCTTCATCACGCCCTGGATCTCACTGACTAAAAACCGGAGTCACCTAGTGCAG”, for which the binding signal is 8030 fluorescence intensity (a.u.).

As to “ATGGGGTTGACTTTTTTTTAGGGATTGCTAGGTGCACCGTCGGAGTCACCTAGTGCAG”, the binding signal was 20100 fluorescence intensity (a.u.).

As for “ATTGATTGATTGGTTGGTTGGTTGGTTGGGTTGATCGATGCGGAGTCACCTAGTGCAG”, the binding signal is 20300 fluorescence intensity (a.u.).

On to “ACTGCCCTTATCATTTCCGATTCCGTTTCCGAGAAAATATCGGAGTCACCTAGTGCAG”, for which the binding signal was 9240 fluorescence intensity (a.u.).

Regarding “TTTGGGGATTTCTTTCTTATTTTTCTTTCCCTTTTTTTCCCGGAGTCACCTAGTGCAG”, the binding signal is 10900 fluorescence intensity (a.u.).

In the case of “CCCATTCTAGATATTAACTACTAATCTGACTCTATTTTTTCGGAGTCACCTAGTGCAG”, the binding signal is 8880 fluorescence intensity (a.u.).

Turning to “AGTCCCAAGTCACAACTGACAACAAGGCAACTACTACTACCGGAGTCACCTAGTGCAG”, the binding signal was 8360 fluorescence intensity (a.u.).

In the case of “AGCTTCTTTTTCTGTGATAGCAATACTGCCTCGAGGAGGACGGAGTCACCTAGTGCAG”, the binding signal was 8950 fluorescence intensity (a.u.).

Regarding “ATTGACTTTTTTAAAAATGTTTGACCATTCGTCTTATTCACGGAGTCACCTAGTGCAG”, the binding signal was 9010 fluorescence intensity (a.u.).
